Mcl1 Bid PPI: disrupts binding of human Mcl-1 to Bid peptide | TR-FRET Mcl-1/Bid-Dy647 peptide binding, 1536-well | inhibition, % at 21.7 µM | Q07820 | 220,000 compounds, 0.97% hits | AID 1021;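 active = compounds that cut the binding signal by more than half at the single screening dose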;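 note: His-tagged Mcl-1 with europium anti-His antibody binding Bid BH3 peptide; 0% = Mcl-1 plus peptide wells and 100% = peptide-only wells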
BCLXL inh: Bcl-xL (human) inhibition | GST-Bcl-xL / FITC-Bim BH3 peptide fluorescence polarization | 320,000 compounds, 0.7% hits | AID 2129 | inhibition, % at 10.9 µM;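 active = inhibition above the mean of all tested compounds plus 3 SD, cutoff set per campaign, cut at about 30% in these data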;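 note: 0% = DMSO wells and 100% = unlabeled Bim-BH3 peptide competitor; inhibitors lower millipolarization by displacing the labeled peptide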
GLD-1 RNA inh: GLD-1-TGE RNA interaction inhibition (C. elegans); 320,000 compounds, 0.44% hits; inhibition, % at 5.96 µM; purified GLD-1 + fluorescein TGE RNA, fluorescence polarization; AID 2280;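 active = percent inhibition above a per-plate cutoff, the plate mean of test compounds plus 3 SD, cut at about 30% in these data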;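 note: 0% = DMSO wells with GLD-1 and probe and 100% = wells lacking GLD-1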
Target sequence (Q17339 whole entry, looked up): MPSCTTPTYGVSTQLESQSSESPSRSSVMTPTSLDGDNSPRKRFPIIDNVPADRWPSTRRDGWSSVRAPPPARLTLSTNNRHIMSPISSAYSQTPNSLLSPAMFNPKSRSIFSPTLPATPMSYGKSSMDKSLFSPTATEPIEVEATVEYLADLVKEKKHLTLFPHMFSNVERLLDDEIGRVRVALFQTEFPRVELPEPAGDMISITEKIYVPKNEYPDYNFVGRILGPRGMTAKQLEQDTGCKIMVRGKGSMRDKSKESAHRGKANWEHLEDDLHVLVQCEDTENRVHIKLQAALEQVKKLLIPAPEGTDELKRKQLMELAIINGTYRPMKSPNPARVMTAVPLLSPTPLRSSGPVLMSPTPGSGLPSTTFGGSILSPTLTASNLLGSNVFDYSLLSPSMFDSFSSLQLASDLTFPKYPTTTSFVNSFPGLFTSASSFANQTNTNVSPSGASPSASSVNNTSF
Mcl1 Noxa PPI: Mcl-1/Noxa interaction inhibition; AID 1022; TR-FRET Mcl-1/Noxa peptide binding, 2 h; inhibition, % at 21.7 µM; Q07820; 220,000 compounds, 1.5% hits;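 active = compounds that cut the protein-peptide binding signal by more than 50% relative to plate controls in a single-dose test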;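 note: His-tagged Mcl-1 with rhodamine Noxa BH3 peptide and terbium anti-His antibody; 0% = Mcl-1 plus Noxa peptide wells and 100% = peptide-only wells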
Bim-Mcl-1: human Bim-Mcl-1 interaction inhibition. 190,000 compounds, 0.1% hits. Bead-based flow cytometry, Bim peptide-Mcl-1 binding. inhibition, % at 10 µM; in the data active = inhibition above about 40%;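 note: 0% = no compound tracer wells and 100% = peptide blocker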
MCL1 BIM primary: inhibitors of human MCL1 binding to BIM-BH3 peptide. GST-MCL1 / FITC-Bim-BH3 fluorescence polarization. AID 2057. Q07820. 320,000 compounds, 0.68% hits. inhibition, % at 10.9 µM;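 active = inhibition above the mean inhibition of all tested compounds plus 3 SD, set per campaign, cut at about 40% in these data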;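 note: 0% = DMSO wells and 100% = unlabeled Bim-BH3 peptide control; higher means more loss of mP so more displacement of Bim peptide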
Bcl-xL conf: counter-screen for MCL1 inhibitors: confirmation of human Bcl-xL inhibitors; shares compounds with MCL1 BIM primary; GST-Bcl-xL / FITC-Bim BH3 peptide FP binding; inhibition, % at 10.9 µM; 1,700 compounds, 54% hits; AID 2166;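 active = inhibition above a cutoff equal to the mean inhibition of all tested compounds plus 3 SD, cut at about 30% in these data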;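 note: 0% = DMSO wells and 100% = unlabeled Bim BH3 control peptide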
MCL1 BIM confirm: MCL1-BIM-BH3 interaction inhibition, confirmation; shares compounds with MCL1 BIM primary; GST-MCL1 / FITC-Bim-BH3 fluorescence polarization; inhibition, % at 10.9 µM; 1,700 compounds, 61% hits;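 active = inhibition above the average of all tested compounds plus 3 SD, cut at about 40% in these data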;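 note: 0% = DMSO wells and 100% = unlabeled Bim-BH3 control peptide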
Numbers without * were called inactive; . = no result given; + = active, no number. The list is not random: actives were taken first. Their share in the collection is about 2.3%.

SMILES	Mcl1 Bid PPI	BCLXL inh	GLD-1 RNA inh	Mcl1 Noxa PPI	Bim-Mcl-1	MCL1 BIM primary	Bcl-xL conf	MCL1 BIM confirm
COc1ccc(NS(=O)(=O)c2ccc(-n3nnc4ccccc43)c([N+](=O)[O-])c2)cc1	-22	5	-6	5	0	2	.	.
CCN(CC)C(=O)COc1ccc2c(-c3ccccc3)cc(=O)oc2c1	.	6	6	.	.	+	2	-3
CCOC(=O)c1ccc(NC(=O)CSc2nc(C)cc(=O)[nH]2)cc1	-4	14	1	85*	-1	41*	23	51*
CCS(=O)(=O)CCSC1OC(COC(C)=O)C(OC(C)=O)C(OC(C)=O)C1OC(C)=O (centres undefined)	-5	0	2	3	-4	-1	.	.
c1coc(-c2nc(-c3ccco3)c(-c3ccco3)nc2-c2ccco2)c1	97*	80*	23	109*	0	106*	18	57*
CCN(CC(=O)Nc1c(F)cccc1F)C(=O)Cc1n[nH]c(=O)c2ccccc12	.	2	4	.	.	3	.	.
Nc1ccc(S(=O)(=O)Nc2nc3ccccc3o2)cc1	.	16	3	.	.	45*	28	47*
CCN(CC(=O)Nc1ccc(OC)c(Cl)c1)CC(=O)NC(C)C	-2	3	3	4	-3	10	.	.
CC(C)OC(=O)CC(=O)c1sc2nc3c(cc2c1N)CN(C)CC3	-16	84*	53*	57*	6	98*	60*	72*
N#Cc1ccc(Sc2ccccn2)c([N+](=O)[O-])c1	-5	7	3	10	.	-2	.	.
CC(=O)Nc1ccc(S(=O)(=O)NC(C)C(=O)NCCc2ccc(F)cc2)cc1 (centres undefined)	-18	-16	-10	24	0	-19	.	.
CN1CCC2(CC1)C1CN(C)CC=C1C(C#N)=C(N)C2(C#N)C#N (centres undefined)	-24	120*	20	-8	-1	140*	117*	146*
O=S(=O)(NCC(c1cccs1)N1CCc2ccccc2C1)c1ccccc1 (centres undefined)	.	7	5	.	.	0	.	.
Nc1nc(Cl)cc(N2CCCC2)n1	-26	4	3	3	3	1	.	.
COc1ccc(C(=O)NC(=S)Nc2cccnc2)cc1[N+](=O)[O-]	-24	27	1	13	-4	42*	22	19
CCOC(=O)C1=C(CSc2nc3c(cc2C#N)CN(C)CC3)OC(N)=C(C#N)C1c1ccc(Cl)cc1 (centres undefined)	-26	40*	33*	1	0	52*	41*	44*
Nc1nn2c(-c3ccccc3)cc(=O)[nH]c2c1N=Nc1ccc(O)cc1	80*	25	-6	37	6	64*	38*	74*
CCOC(=O)C(C)N1C(=O)S/C(=C\c2ccc(-c3ccccc3C(=O)O)o2)C1=O (centres undefined)	.	31*	-3	.	.	58*	42*	62*
CCOc1ccc(S(=O)(=O)N2CCC(C(=O)NCCN3CCOCC3)CC2)cc1C	.	7	4	.	.	3	.	.
CCCOC(=O)C1=C(C)NC2=C(C(=O)C(C(=O)OC)C(C)C2)C1c1ccc(N(CC)CC)cc1 (centres undefined)	-19	2	9	48	0	8	.	.
Cc1ccc(N=Cc2nc(-c3ccc(C)cc3)oc2O)cc1	-2	.	.	-11	-2	.	.	.
CN1CCc2cccc3c2[C@H]1Cc1ccc(O)c(O)c1-3	-65	36*	7	88*	7	56*	42*	70*
COC(=O)CN(c1cc([N+](=O)[O-])ccc1OC)S(C)(=O)=O	10	4	0	12	-3	1	.	.
CCN(CC)S(=O)(=O)c1ccc(OC)c(NC(=O)Cc2cccs2)c1	-60	7	-1	56*	-1	40*	22	51*
CCC(C)Sc1ccc(-c2nc3ccc(C)cn3c2NC2CCCCC2)cc1 (centres undefined)	.	48*	15	.	.	48*	18	16
SMILES	Mcl1 Bid PPI	BCLXL inh	GLD-1 RNA inh	Mcl1 Noxa PPI	Bim-Mcl-1	MCL1 BIM primary	Bcl-xL conf	MCL1 BIM confirm
O=C(C[n+]1ccc(-c2nnc3n2CCCCC3)cc1)c1ccc(Cl)cc1	-3	8	5	-14	.	4	.	.
COCCN=c1scc(-c2cccs2)n1/N=C/c1ccc(O)c(O)c1O	-65	14	2	89*	4	49*	65*	93*
CCN(CC(=O)Nc1cc(Cl)ccc1C)C(=O)Cc1sc(C)nc1-c1ccc(F)cc1	.	0	7	.	.	-6	.	.
O=C(Nc1cc(S(=O)(=O)N2CCOCC2)ccc1N1CCCC1)c1ccc2c(c1)S(=O)(=O)c1ccccc1C2=O	-6	4	4	16	-5	0	.	.
O=[N+]([O-])c1cccc(Oc2cnccn2)c1	.	3	6	.	.	41*	5	2
O=C(COC(=O)c1cccc(Cl)c1Cl)NCc1cccs1	.	0	-4	.	.	-6	.	.
C=CCNC(=S)Nc1cccc(N)c1	-37	11	0	5	0	10	.	.
O=C(COc1ccccc1)NC(=S)Nc1cccc([N+](=O)[O-])c1	-13	5	7	5	-2	14	.	.
COc1ccc(S(=O)(=O)N(C(=O)c2ccco2)c2cc3sc(=O)oc3c3ccccc23)cc1	-30	17	5	19	-1	45*	1	-4
Cc1ccc(Cl)cc1N1CCN(C(=O)Cn2ncn3cccc3c2=O)CC1	.	0	-3	.	.	2	.	.
N#C/C(=C(/O)c1ccc([N+](=O)[O-])cc1)c1nc2ccccc2[nH]1	-5	0	1	17	.	4	.	.
CC1(C)Cc2c(C#N)c(N)sc(=S)c2CS1	-16	57*	47*	41	2	71*	71*	88*
N#CC1=C(N)C(C#N)(C#N)C(c2cccnc2)C2CCCC=C12 (centres undefined)	-9	84*	60*	31	0	81*	75*	85*
CCOC(=O)C1=C(CSc2nc3c(cc2C#N)CN(C)CC3)OC(N)=C(C#N)C1c1ccncc1 (centres undefined)	-3	114*	61*	12	-2	143*	108*	119*
Cc1ccc(OCCn2c(SCCO)nc3c(N)ncnc32)cc1	.	-1	-6	.	.	-1	.	.
O=C(OCC(=O)N1CCN(C(=O)c2ccco2)CC1)c1cc(-c2ccco2)nc2ccccc12	-1	31*	12	99*	1	82*	29	73*
CCNC(=O)COC(=O)c1cc(-c2ccco2)nc2ccccc12	-40	29	22	81*	.	50*	29	76*
C#CCOCCOCCOCCNc1nc(N2CCN(C(=O)C([C@@H](C)CC)n3cc(C(N)CC(C)C)nn3)CC2)nc(N2CCN(C(=O)[C@H](CCC(=O)O)n3cc(C(N)[C@H](C)CC)nn3)CC2)n1 (some centres undefined)	7	1	3	37	-2	2	.	.
O=C(NC(=O)c1ccncc1)NC(c1ccccc1)c1ccccc1	-3	1	3	31	0	2	.	.
CCOc1ccc(C(=O)NC(=S)Nc2ccccc2N2CCC(C)CC2)cc1[N+](=O)[O-]	-22	3	1	0	-1	2	.	.
C#CCOCCOCCOCCNc1nc(N2CCN(C(=O)[C@H](CCC(=O)O)n3cc([C@@H](N)CCCCN)nn3)CC2)nc(N2CCN(C(=O)[C@H](CCCCN)n3cc([C@@H](N)CC(N)=O)nn3)CC2)n1	.	.	6	.	.	.	.	.
COc1ccc(S(=O)(=O)NCCC(=O)Nc2ccc(C)cc2)cc1	.	3	6	.	.	-2	.	.

Bioassay records (PubChem BioAssay)
